Data published in PubChem BioAssay (NCI).
About 83,000 compounds went through this panel and 20% of them were active in at least one assay; those are over-represented in the sample as a whole.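 For each line, cells grew in 96-well plates with the test compound present at a single concentration for 48 hours.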 Activity calls are given as the source filed them. Rule for the calls: active = growth percent below 10; inactive = the rest.

The compounds below were run on HL-60(TB) leukemia (assay: NCI-60 one-dose screen, 48 h (100 = growth as untreated, 0 = no growth, -100 = all killed)). Settings: 10 µM unless noted.
For `Clc1cc(Cl)cc(-c2cnc3nonc3n2)c1`, the growth was 10.9% (inactive).
For `CCN(CC)CCCC(C)Nc1c(C)cnc2cc(Cl)c(C)cc12` (centres undefined), the growth was 65.9% (inactive).
For `O=C(Nc1ccccc1)c1sc(-c2cccc(C(F)(F)F)c2)cc1O`, the growth was 40.2% (inactive).
With `COc1ccc(/C=c2\c(=O)n(-c3ccccc3)c3nn4c(=O)c(=O)[nH]nc4n23)cc1` the growth was 112% (inactive).
In the case of `O=C(Nc1ccc(-n2cc(-c3ccncc3)c(-c3ccc(Cl)c(O)c3)n2)cc1)c1ccc(Cl)c(Cl)c1`, the growth is reported as -27% (active).
In the case of `O=C(Nc1cccc(-n2cc(-c3ccncc3)c(-c3ccc(Cl)c(O)c3)n2)c1)Nc1ccc(Cl)c(C(F)(F)F)c1`, the growth is reported as -11.2% (active).
In the case of `COc1cc(/C=C/C(=O)c2cc(-c3ccccc3)ccc2O)cc(OC)c1OC`, the growth is reported as 42.6% (inactive).
In the case of `CS(=O)(=O)c1ccc(-n2nc(-c3ccc(Br)cc3)c3ccccc3c2=O)cc1`, the growth is reported as 93.3% (inactive).
`CC1CCC2(OC1)OC1CC3C4CC=C5CC(O)CCC5(C)C4CCC3(C)C1C2C` (centres undefined) was tested, and the growth was 91.9% (inactive).
With `O=C(Nc1cccc(-n2cc(-c3ccncc3)c(-c3ccc(O)c(Cl)c3)n2)c1)c1ccc(N2CCOCC2)c(C(F)(F)F)c1` the growth was -10.6% (active).
With `CN(C)c1ccc(/C=C/C(=O)c2cccc(Nc3nc(Nc4ccccc4)nc(Nc4ccccc4)n3)c2)cc1` the growth was 99.9% (inactive).
For `N[C@@H](CCCCNCC(=O)O)C(=O)O`, the growth was 106% (inactive).
For `COc1cccc(Nc2nc(SC)nc(-c3cccc([N+](=O)[O-])c3)c2C#N)c1`, the growth was 112% (inactive).
For `CCn1cc(CNc2ccc(C(=O)Nc3cc4cc(OC)c(OC)cc4c(C)n3)cc2)c(C)n1`, the growth was 0.232% (active).
